Screens as filed in PubChem.
In the library only some 1.6% were active in any assay of this set; here they are far more common.
KCNQ2 block: blocks the rat KCNQ2 potassium channel | O88943 | CHO-K1 KCNQ2, FluxOR thallium flux, 20 min; hits give low values | B-score at 10 µM | 310,000 compounds, 1.1% hits | AID 2156;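 active = fluorescence ratio B-score at most minus 3 library SDs, with starting brightness B-score within 2 library SDs, cut at about -5.5 in these data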
Target sequence (O88943 whole entry, looked up): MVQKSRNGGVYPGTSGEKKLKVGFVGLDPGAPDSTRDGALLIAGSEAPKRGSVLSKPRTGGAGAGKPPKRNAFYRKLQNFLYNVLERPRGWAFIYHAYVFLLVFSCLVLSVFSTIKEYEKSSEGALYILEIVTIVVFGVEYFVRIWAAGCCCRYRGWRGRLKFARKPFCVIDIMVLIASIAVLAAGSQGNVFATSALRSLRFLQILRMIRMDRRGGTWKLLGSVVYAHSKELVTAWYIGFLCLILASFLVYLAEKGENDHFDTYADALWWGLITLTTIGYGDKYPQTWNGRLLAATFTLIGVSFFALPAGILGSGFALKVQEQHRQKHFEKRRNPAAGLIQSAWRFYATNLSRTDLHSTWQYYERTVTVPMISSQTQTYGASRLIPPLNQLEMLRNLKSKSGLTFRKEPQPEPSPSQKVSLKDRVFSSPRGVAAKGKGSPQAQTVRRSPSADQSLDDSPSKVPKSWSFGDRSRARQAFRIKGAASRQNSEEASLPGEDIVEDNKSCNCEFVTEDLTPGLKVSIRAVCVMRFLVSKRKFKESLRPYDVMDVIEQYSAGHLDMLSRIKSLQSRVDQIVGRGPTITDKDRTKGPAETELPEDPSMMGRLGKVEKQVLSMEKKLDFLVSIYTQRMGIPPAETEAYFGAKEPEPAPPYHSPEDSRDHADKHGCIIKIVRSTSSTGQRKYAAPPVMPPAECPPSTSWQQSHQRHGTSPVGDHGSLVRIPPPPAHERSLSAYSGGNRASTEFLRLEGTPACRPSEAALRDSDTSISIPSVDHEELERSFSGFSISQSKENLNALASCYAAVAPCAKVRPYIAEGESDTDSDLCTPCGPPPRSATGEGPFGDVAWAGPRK
KCNQ2 pot: enhances the rat KCNQ2 potassium channel | O88943 | CHO-K1 KCNQ2, FluxOR thallium flux fluorescence; hits give high values | B-score at 10 µM | 310,000 compounds, 0.54% hits | AID 2239;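 active = fluorescence ratio B-score at least 3 SD of library B-scores, with initial fluorescence B-score within 3 of them, cut at about 5.3 in these data; same plate scores as AID 2156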;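 also: B-score of peak minus minimum over baseline fluorescence ratio after K+ and Tl+ stimulus; positive B-score means potentiation of KCNQ2 with more thallium influx and brighter signal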
An asterisk follows results filed as active; i = inactive; . = not tested or not shown.

SMILES	KCNQ2 block	KCNQ2 pot
CCn1c(SCC(O)c2ccccc2)nnc1-c1ccccc1 (centres undefined)	i	0.68
CC(C)CCNC(=O)COc1cccc2c1OC(C)(C)C2	i	0.68
Cc1ccc(-c2nnc(-c3ccccc3)c(-c3ccccc3)n2)cc1	i	.
CC(=N\Nc1ccccc1)/C(=N/O)C(=O)Nc1ccccc1	-6*	-6
COc1ccccc1CCn1cnc2c3cc(C)ccc3n(C)c2c1=O	-7.4*	-7.4
O=C(c1cc(-c2ccccn2)nc2ccc(Cl)cc12)N1CCN(CCc2ccccc2)CC1	-5.7*	-5.7
CNC(=O)N1CCC(C(=O)c2c(C)c(C)c(C)c(C)c2C)CC1	i	.
CCOC(=O)c1c(N)sc2c1CCC(C)C2 (centres undefined)	i	0.04
CCCCC1(Cc2ccc([N+](=O)[O-])cc2)C(=O)N(c2ccccc2)N(c2ccccc2)C1=O	-6*	-6
COc1ccc(NC(=O)CC2CCCC2)cc1OC	i	.
N=C1SCC(=O)N1c1ncc(Cc2ccc(F)cc2)s1	i	6.9*
Cc1c(C(N)=O)sc2ncn(CC(=O)NCCc3ccccc3)c(=O)c12	i	.
C[C@@H](C(=O)NCCc1ccccc1)N1C(=O)N2CCc3c([nH]c4ccccc34)[C@@]2(C)C1=O	-9.1*	-9.1
COc1cccc(-c2cc(C(=O)N3CCN(c4ncccn4)CC3)c3ccccc3n2)c1	i	.
O=[N+]([O-])c1ccc(N2CCOCC2)cc1O	i	1.1
O=C(O)C1Cc2c([nH]c3ccccc23)C(c2ccc3c(c2)OCO3)N1 (centres undefined)	i	.
COc1cc(NC(=O)c2ccccc2)c(C)cc1NC(=O)CC(CC(=O)O)c1ccccc1 (centres undefined)	i	1.6
O=C(CCCCCCCC(=O)c1ccccc1)c1ccccc1	-6.2*	-6.2
CCOc1cc(CNCCc2ccc(S(N)(=O)=O)cc2)ccc1OCc1ccccc1	i	.
CCCNC(=O)[C@@H]1CCCN1C(=O)[C@@H]1Cc2ccccc2CN1	i	.
O=C(NC(NCc1ccccc1)C(Cl)(Cl)Cl)c1cccnc1 (centres undefined)	i	.
COc1ccc2c(c1)[nH]c1c(N3CCN(Cc4ccc5c(c4)OCO5)CC3)ncnc12	-8.1*	-8.1
CC(=O)Nc1cccc(-c2nc3ccccc3[nH]2)c1	i	1.6
CCCCC(=Nc1ccccc1OC)C1=C(O)CC(c2ccccc2)CC1=O (centres undefined)	-6.5*	-6.5
Cc1ccc(C)c(Nc2cc(C)nc3ccccc23)c1	i	.
SMILES	KCNQ2 block	KCNQ2 pot
CN1CCN(c2ccc(Cl)cc2NC(=O)c2cccc(S(=O)(=O)N(C)C)c2)CC1	i	.
CCCOP(=O)(c1ccc(N(C)C)cc1)C(O)c1c(Cl)cccc1Cl (centres undefined)	i	0.59
CC(NC(=O)COc1ccc(N(C)S(=O)(=O)c2ccccc2)cc1)c1ccccc1 (centres undefined)	i	.
CC(=O)N1c2ccc(S(=O)(=O)N3CCC(C(=O)N4CCCC(C)C4)CC3)cc2CC1C (centres undefined)	i	0.07
CCn1c(CNc2ccc(C)cc2)nnc1SCC(=O)NCc1ccccc1	i	.
CN(C)CCn1c(=N)n(CC(O)c2ccc(Cl)c(Cl)c2)c2ccccc21 (centres undefined)	i	1.2
CCc1ccc2[nH]c(=O)c(C(c3nnnn3CC3CCCO3)N3CCCc4ccccc43)cc2c1 (centres undefined)	i	7.2*
COc1ccc2c(C)cc(SCC(=O)Nc3nsc(-c4ccc(C)cc4)n3)nc2c1	-6.3*	-6.3
Cc1ccccc1C(=O)NNC(=S)NC(=O)c1ccccc1	i	5.3*
Cc1ccc(C(C)NC(=O)C2CCCC2)c(C)c1 (centres undefined)	i	0.67
CCc1nnc(NC(=O)C2CCCN2C(=O)Nc2ccccc2)s1 (centres undefined)	i	.
O=c1cc(-c2ccccc2)c2c(O)cc(O)cc2o1	i	1.4
COc1ccc2c(c1)C(c1ccccc1)NC(=O)C2 (centres undefined)	i	.
Cc1ccccc1OCc1nc2ccccc2[nH]1	-6.6*	-6.6
CN(C)c1ccnc(NCc2ccccc2)c1C#N	i	0.98
CCOc1ccc2[nH]c(SCC(=O)OC)c([N+](=O)[O-])c2c1	i	.
Cc1ccc(/C=N/n2c(COc3ccccc3)n[nH]c2=S)cc1	i	.
Cc1ccc(NC(=O)c2sc3nc(C)nc(N4CCN(c5ccccn5)CC4)c3c2C)c(C)c1	i	.
O=C(NC(=S)Nc1nc(-c2ccccc2)cs1)c1cccs1	i	7.9*
O=C(CCc1ccccc1)NC(=S)Nc1cc(C(F)(F)F)ccc1N1CCOCC1	-6.2*	-6.2
Cc1occc1C(=O)NCCCCNC(=O)c1ccoc1C	i	0.46
O=C1c2ccccc2C(Nc2ccc(Cl)cn2)N1c1ccccn1 (centres undefined)	-6.6*	-6.6
O=S(=O)(Nc1nc2ccccc2nc1NCC1CCCO1)c1cccc(Cl)c1 (centres undefined)	i	.
CC(=O)NC12CC3CC(C1)CC(C(=O)Oc1ccc(N(C)S(=O)(=O)c4cc(C)ccc4C)cc1)(C3)C2	i	0.14
Cc1nn(-c2ccc(Cl)nn2)c(=O)c2ccccc12	i	0.01
SMILES	KCNQ2 block	KCNQ2 pot
N#CC1=C(N)NC(SCC(=O)c2ccc(Br)cc2)=C(C#N)C12CCCCC2	-6.6*	-6.6
CN(CCC#N)S(=O)(=O)c1cc2c3c(c1)CCN3C(=O)CC2	i	.
CC1CC(C)CN(CCCNC(=O)CN2C(=O)CSc3ccc(S(=O)(=O)N4CCOCC4)cc32)C1 (centres undefined)	i	0.67
Cc1ccc(OCC(COCc2ccccc2)NC(C)C)cc1 (centres undefined)	i	.
COc1ccc(-c2csc3ncnc(N4CCN(S(=O)(=O)c5cccs5)CC4)c23)cc1	i	.
Cc1ccn(-c2ccc(NC(=O)c3cccs3)cc2)n1	i	.
COc1cc(C(=O)NC(=S)Nc2ccccc2N2CCCC2)cc(OC)c1OC	i	.
CC1CCCN(C(=O)C(Cc2ccccc2)n2cccc2)C1 (centres undefined)	-6.5*	-6.5
O=C(NCCc1ccccc1)c1ccc2nc(-c3ccco3)c(-c3ccco3)nc2c1	i	0.57
COc1cc(NS(=O)(=O)c2ccc3c(c2)oc(=O)n3C)cc(OC)c1OC	i	.
CNc1ccccc(-c2ccc3ccccc3n2)c1=O	i	.
CCN(CC)c1ccc(/C=N/n2c(C)nc3ccccc3c2=O)cc1	i	.
CCOP(=O)(OCC)c1nc(-c2cccc3ccccc23)oc1N1CCCCC1	-6.1*	-6.1
Nc1c(-c2ccccc2)c(CSc2nc3ccccc3[nH]2)nn1-c1ccc(Cl)cc1	i	.
O=C(c1ccc(N2CCOCC2)cc1[N+](=O)[O-])N1CCOCC1	i	.
O=c1c2ccccc2[nH]c(=S)n1C1CCCCC1	i	.
CC1=CC(=O)C(C(C)=Nc2ccccc2Cl)C(=O)O1 (centres undefined)	i	.
O=C(Cc1ccc(Cl)cc1Cl)NC1CCCCCC1	i	3
Cc1cc(C)c(C#N)c(OCC(=O)c2ccccc2)n1	i	0.86
